Dicer inh: inhibitors of human Dicer processing of pre-microRNA | Q9UPY3 | cat-ELCCA pre-miR-21 Dicer processing, chemiluminescence; hits give high values | z-score at 25 µM | 47,000 compounds, 6% hits | AID 1347074; in the data active = z-score above about 3, passing the limit was not always enough;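 note: plate controls were vehicle for no effect and no enzyme for full effect; higher signal means more uncleaved substrate so more Dicer inhibition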
Target sequence (Q9UPY3 whole entry, looked up): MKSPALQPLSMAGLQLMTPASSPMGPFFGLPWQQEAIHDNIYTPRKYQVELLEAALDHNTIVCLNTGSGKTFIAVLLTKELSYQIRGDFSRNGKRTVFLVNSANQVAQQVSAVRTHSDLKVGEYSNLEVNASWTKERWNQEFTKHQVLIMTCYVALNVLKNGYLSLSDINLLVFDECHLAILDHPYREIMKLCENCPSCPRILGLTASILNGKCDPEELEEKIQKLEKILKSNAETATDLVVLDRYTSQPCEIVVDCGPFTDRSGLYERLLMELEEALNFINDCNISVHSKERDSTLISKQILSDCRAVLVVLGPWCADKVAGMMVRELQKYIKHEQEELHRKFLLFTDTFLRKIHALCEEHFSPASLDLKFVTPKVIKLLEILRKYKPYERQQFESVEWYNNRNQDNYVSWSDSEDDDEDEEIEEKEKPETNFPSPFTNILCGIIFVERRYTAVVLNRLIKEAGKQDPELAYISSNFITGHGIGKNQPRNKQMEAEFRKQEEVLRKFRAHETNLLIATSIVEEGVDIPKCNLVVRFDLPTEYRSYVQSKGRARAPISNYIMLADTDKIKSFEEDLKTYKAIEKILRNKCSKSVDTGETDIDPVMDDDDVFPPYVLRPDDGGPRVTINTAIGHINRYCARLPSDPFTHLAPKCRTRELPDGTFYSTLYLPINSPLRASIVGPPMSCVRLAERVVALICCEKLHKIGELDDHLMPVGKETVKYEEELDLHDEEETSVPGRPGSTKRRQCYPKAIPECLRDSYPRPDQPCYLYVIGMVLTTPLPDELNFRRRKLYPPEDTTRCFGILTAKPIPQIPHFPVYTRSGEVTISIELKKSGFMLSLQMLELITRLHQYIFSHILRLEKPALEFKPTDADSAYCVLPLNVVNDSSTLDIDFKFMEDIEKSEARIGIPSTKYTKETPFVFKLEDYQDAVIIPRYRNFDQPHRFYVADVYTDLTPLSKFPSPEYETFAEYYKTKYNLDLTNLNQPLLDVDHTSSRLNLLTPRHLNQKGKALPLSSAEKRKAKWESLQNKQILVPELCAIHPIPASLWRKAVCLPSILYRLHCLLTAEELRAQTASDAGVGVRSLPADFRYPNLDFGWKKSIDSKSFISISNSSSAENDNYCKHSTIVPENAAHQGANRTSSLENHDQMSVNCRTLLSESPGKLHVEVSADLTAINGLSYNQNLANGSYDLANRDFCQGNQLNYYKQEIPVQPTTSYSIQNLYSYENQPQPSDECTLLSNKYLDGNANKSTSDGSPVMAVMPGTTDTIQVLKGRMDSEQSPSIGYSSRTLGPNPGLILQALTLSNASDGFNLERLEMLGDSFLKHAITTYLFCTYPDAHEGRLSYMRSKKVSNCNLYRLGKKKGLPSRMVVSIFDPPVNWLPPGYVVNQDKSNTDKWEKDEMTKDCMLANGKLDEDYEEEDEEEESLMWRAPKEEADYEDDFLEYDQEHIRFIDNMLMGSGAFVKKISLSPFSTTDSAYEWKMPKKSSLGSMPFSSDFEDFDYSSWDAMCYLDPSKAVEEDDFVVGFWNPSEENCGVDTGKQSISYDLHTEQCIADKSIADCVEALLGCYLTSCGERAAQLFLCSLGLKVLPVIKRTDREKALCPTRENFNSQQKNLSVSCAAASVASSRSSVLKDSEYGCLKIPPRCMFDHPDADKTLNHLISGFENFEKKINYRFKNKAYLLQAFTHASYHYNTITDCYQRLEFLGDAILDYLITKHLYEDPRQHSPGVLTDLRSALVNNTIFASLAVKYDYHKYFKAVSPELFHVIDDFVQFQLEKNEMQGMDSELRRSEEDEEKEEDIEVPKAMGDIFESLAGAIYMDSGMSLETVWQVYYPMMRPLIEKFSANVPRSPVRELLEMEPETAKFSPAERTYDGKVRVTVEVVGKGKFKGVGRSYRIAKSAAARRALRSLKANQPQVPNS
Active calls of the source: *. The sample as a whole holds a higher share of hits than the screen did.

SMILES | Dicer inh
CSc1nnc2c(n1)OC(C)Nc1ccccc1-2 (stereo not drawn) | 5.76
CCOC(=O)c1sc(/S(C)=N/S(=O)(=O)c2cccc(Cl)c2)c2c1CCC=C2 (stereo not drawn) | -0.78
CCOC(=O)CN1C(=O)C2CC=C(Cl)CC2C1=O (stereo not drawn) | 3.14*
CN1C(=O)COc2ccc(-c3ccnc4cc(-c5ccc(Cl)cc5)nn34)cc21 | -1.68
Cc1ccc(-c2nc(=O)c3ccccc3o2)cc1 | 1.55
CCOc1nc(-c2ccccc2)ccc1-c1noc(COc2ccccc2)n1 | -0.51
O=C1CCC(=O)N1CNc1ccc(Cl)cc1 | 3.97*
O=C(NCc1ccc(C(F)(F)F)cc1)c1cc2ccc3ccccc3c2s1 | 2.77
Nc1cc(-c2cc(-c3ccccc3)c(C(F)(F)F)s2)[nH]n1 | 0.98
Cc1ccc(S(=O)(=O)Nc2ccc3oc(=O)sc3c2)cc1 | 5.01*
O=C1CC(c2ccco2)CC2=C1C(c1ccccc1)n1nc(C(F)(F)F)nc1N2 (stereo not drawn) | 0.25
COc1ccc(-c2nc3c4c5c(sc4ncn3n2)CCCCC5)cc1OC | 1.11
CCOc1cc(C2C(C(=O)OCCOC)=C(C)NC3=C2C(=O)CC(c2cccs2)C3)ccc1O (stereo not drawn) | 3.32*
CC(C)(C)c1ccc(OCc2nnc(N)s2)cc1 | 4.04*
COC(=O)CSc1nc(NC(C)=O)nc(C)c1Br | 3.15*
Cc1cc(C)nc(NS(=O)(=O)c2ccc(Nc3nc(-c4c(C)nc5ncccn45)cs3)cc2)n1 | 2.19
CCOC(=O)c1sc(Nc2nc(C)c(CC)c(OC)n2)nc1C | 0.87
N#Cc1c(Sc2ccc(Cl)cc2)cccc1Sc1ccc(Cl)cc1 | 0.24
CCOC(=O)/C(=C(/C)Nc1ccc(F)cc1)C1CC(=O)N(c2cc(C)on2)C1=O (stereo not drawn) | -1.99
COC(=O)C(O)(c1ccc(N(C)C(=O)Nc2ccc3ccccc3c2)cc1)C(F)(F)F (stereo not drawn) | -0.18
CC(=O)Nc1ccc(S(=O)(=O)Nc2nc3ccccc3nc2Nc2ccc(C)cc2)cc1 | 0.31
c1ccc2c(-c3csc(-c4ccc(-c5ccno5)s4)n3)csc2c1 | -1.43
N#Cc1c(N2CCOCC2)nsc1-c1ccccc1 | 0.99
Nc1ccccc1NC(=S)Nc1ccccc1C(F)(F)F | 1.82
Cc1ccc(N=Cc2c(C)[nH]n(-c3ccccc3)c2=S)c(C)c1 | -3.91
SMILES | Dicer inh
O=c1nc(-c2ccc(Cl)cc2)oc2ccccc12 | 0.94
COc1ccc(NC(=O)c2c(NC(=O)c3ccco3)sc3c2CCC3)cc1 | 3.26*
COc1ccc(S(=O)(=O)Nc2ccc3oc(=O)sc3c2)cc1OC | 3.44*
Cc1cccc2nc(CSc3nnnn3-c3ccccc3)cn12 | 6.51*
CSc1ccccc1NC(=O)c1cc2n(n1)C(C(F)(F)F)CC(c1ccco1)N2 (stereo not drawn) | -0.22
CN1CCN(C(=O)c2ccc(Cn3cc(Cl)cn3)o2)CC1 | 1.29
Cc1cc(Br)c(NC(=S)NNc2ccccc2)c(Br)c1 | 3.92
CCSC1=C(C#N)C(=O)NC(c2ccc(OC)c(OC)c2)S1 (stereo not drawn) | 0.5
N=C1C(c2nc3ccccc3s2)=C(O)CN1Cc1ccccc1 | 0.75
CCOC(=O)C(NC(=O)c1ccccc1)(OC)C(F)(F)F (stereo not drawn) | 1.34
COc1cc(NC(=O)CN2c3cccc4cccc(c34)S2(=O)=O)c(OC)cc1Cl | -0.09
CCOC(=O)/C(N=Nc1ccc(F)cc1F)=C(\C)O | 0.61
O=C(c1nn2c(C(F)(F)F)cc(-c3ccccc3)nc2c1Cl)N1CCOCC1 | -0.1
Cc1nc2c(cnn2-c2ccccc2)c(=O)n1/N=C/c1ccc(Cl)cc1 | 3.18*
CSC(SC)=C(C#N)C(=O)c1cccc(C(F)(F)F)c1 | 5.06*
COc1ccc(-c2cnc(NCc3cc(Cl)ccc3O)n2C)cc1 | 1.26
COC(=O)C(C)N(C#N)c1nc(C)cc(C)n1 (stereo not drawn) | 5.96*
CCOCCOC(=O)C1=C(C)NC2=C(C(=O)CC(C)(C)C2)C1c1ccc(OC)c(OC)c1 (stereo not drawn) | -0.53
Cc1cc(Cl)ccc1OCC(=O)NCCOC(=O)Nc1sc(=S)n(C)c1C | -0.19
COCCNS(=O)(=O)c1cc(-c2nnc3c4ccccc4c(C)nn23)ccc1OC | 1.37
O=C(Nc1ccc(-c2nc3cc(NC(=O)c4cccnc4)ccc3o2)cc1)c1cccnc1 | 0.95
Cc1ccc2c(c1)c1c(n2CC(O)CNCc2ccco2)CCCC1 (stereo not drawn) | 5.01*
CCN1C(=O)C(O)(CC(=O)c2cccs2)c2ccccc21 (stereo not drawn) | 0.2
Cc1ccnc(NC(=O)Cn2nc([N+](=O)[O-])c(Br)c2C)c1 | 1.13
CCOCCOC(=O)C1=C(C)NC2=C(C(=O)CC(c3cccs3)C2)C1c1ccc(O)c(OC)c1 (stereo not drawn) | 5.03*
SMILES | Dicer inh
O=C(CSc1nn2cnnc2s1)N(C1CCCCC1)C1CCCCC1 | 1.99
C(=N\Nc1ncnc2sc(-c3ccccc3)cc12)/c1ccncc1 | 2.83
CC(C)CC(NC(=O)Cc1ccsc1)C(=O)NNS(=O)(=O)c1ccc(Cl)cc1 (stereo not drawn) | 12.5*
CC(C)(Cc1nc2ccccc2[nH]1)C(=O)O | -1.32
COC(=O)C(C)(C)Oc1ccc(C)c2c1CCC2 | 1.21
COC(=O)C(Cc1c[nH]c2ccccc12)NC(=O)c1cc(C)no1 (stereo not drawn) | -0.54
CCCCNC(=O)NS(=O)(=O)c1ccccc1Cl | -1.36
CCCCSc1nnc2sc3ccccc3n12 | 0.29
Cc1ccccc1Cn1c(SCc2nn[nH]n2)nc2c1c(=O)n(C)c(=O)n2C | 3.47*
CCN(CC)C(=O)CN(C#N)c1nc(C)cc(C)n1 | 2.89
Oc1ccccc1C1=NN2C(C1)c1ccccc1OC2c1ccsc1 (stereo not drawn) | 4.55
Nc1nc2c(c(=O)[nH]1)C(c1ccc(O)cc1)CC(=O)N2 (stereo not drawn) | 0.02
CC(C)(C)OC(=O)N1CCCN(C(=S)Nc2ccc(Cl)cc2Cl)CC1 | -0.77
Cc1nc(N)c(C#N)c(-c2cccs2)c1C | -0.73
CCCNC(=O)Cn1cnc2c1c(=O)n(C)c(=O)n2C | -0.92
CCCCCCC(=O)Oc1ccc(N2C(=O)CCC2=O)cc1 | 1.43
CNC(=S)N/N=C/c1cc(C(F)(F)F)cc(C(F)(F)F)c1 | -0.06
COc1ccc2c(c1)c(=O)oc1cc3occ(-c4ccc(F)cc4)c3cc12 | 1.49
CCCOc1ccc(N2C(=O)CC(SCC(N)C(=O)OCC)C2=O)cc1 (stereo not drawn) | -0.88
O=C(O)c1cc(Br)cc(Br)c1NC(=O)c1sc2ccccc2c1Cl | -0.69
Cc1sc(/N=C/N(C)C)c(C(=O)c2ccc(Cl)cc2)c1C | -2.63
CCCc1cc(=O)[nH]c(/N=C(\N)Nc2cc(C(F)(F)F)ccc2Cl)n1 | 8.65
COCCCN1C(=O)C(=O)/C(=C(\O)c2ccc(Cl)cc2)C12C(=O)N(C)c1ccccc12 (stereo not drawn) | -0.78
COc1ccc(-c2cc(-c3ccc(C)cc3)[nH]c(=S)c2C#N)cc1 | 0.56
C=C(C)CSc1nc2sc3c(c2c(=O)[nH]1)CCCC3 | 0.28
SMILES | Dicer inh
CC(C)OC(=O)c1cccc(C(=O)O)n1 | 1.61
CCCSc1nc2ccccc2n1CC(=O)O | -2
O=c1c(Cl)c2oc3ccccc3nc-2c2ccccc12 | -1.06
Cc1ccc(-c2cnc3c(-c4ccccc4)cnn3c2N)cc1 | 1.84
CN1C(=O)C2(/C(=C(/O)c3ccc(F)cc3)C(=O)C(=O)N2CCCN2CCOCC2)c2ccccc21 (stereo not drawn) | 0.07
Cc1onc(-c2ccccc2)c1CSc1n[nH]c(=O)n1Cc1ccco1 | -1.52
CCOC(=O)C1=C(C)NC(C)=C(C(=O)OCC)C1/C=C/c1ccccc1 | -0.51
C=CC(=C)CC(NC)c1ccccc1 (stereo not drawn) | 1.46
Cn1c(=O)c2c(nc(N3CCOCC3)n2Cc2cccc(F)c2)n(C)c1=O | -1.32
COc1ccc(O)c(C2=NN3C(C2)c2ccccc2OC3c2ccsc2)c1 (stereo not drawn) | 5.45*
Cc1cccc(C(=O)C2=NNCC2c2ccc(Cl)cc2)c1 (stereo not drawn) | -0.91
